Luc counter: Counterscreen for Luciferase (Kinase-Glo TM) Inhibition; Luciferin 4-monooxygenase (Photuris pensylvanica), Q27757; Potency, µM (series often up to 38.3 µM), for the others: at the highest dose activity change, negative = inhibition, most hits filed as inhibitors; 0.28% of 200,000 active; AID 1379, 2008; Kinase-Glo luciferase, ATP luminescence, 8 min; active = well fitted inhibition curve with a large enough effect; also: potency is read from the fitted curve at half-maximal effect; nearly all actives have a fitted effect of over 60% in size
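Compound is pinned into ATP-containing buffer (10 uM ATP, imidazole pH 7.2, 7 mM MgCl2). Kinase-Glo luciferase reagent is then added. Light output is recorded following an 8-min room-temperature incubation.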
KCNH2 WT inh: qHTS for Inhibitors of KCHN2 3.1: Wildtype qHTS. Voltage-gated inwardly rectifying potassium channel KCNH2 (Homo sapiens), Q12809. U2OS, BacMam KCNH2, thallium flux FluxOr; active compounds read low. activity change, % at 1.84 µM. 0.37% of 340,000 active;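 active = maximum activity change below -70%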
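U2OS cells transduced with wild-type KCNH2 virus are loaded with FluxOr dye for 45 min, and thallium flux is measured in kinetic reads before and after stimulation buffer. Rate constants are normalized to DMSO controls.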
KCNH2 3.1 block: qHTS for Inhibitors of KCHN2 3.1: Mutant qHTS | 0.95% of 340,000 active | AID 720553, 2013 | U2OS KCNH2 3.1, thallium flux FluxOr; active compounds read low | Potassium voltage-gated channel subfamily H member 2, brain isoform KCNH2 3.1 (human) | activity change, % (tested at about 1.8 µM);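 active = maximum activity change below -70%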;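 also: thallium influx rate constant from kinetic fluorescence after stimulation buffer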
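Thallium flux via FluxOr fluorescence (Red40 quencher, 45 min loading) in U2OS cells virally expressing the KCNH2 3.1 isoform (1.77 x 10^8 /mL virus, overnight at 37 C). Rate constants from 2-min kinetic reads post-stimulation, normalised to positive and negative controls.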
An asterisk follows results filed as active; nt = no result given; [ ] = another dose, or the depositor's remark. An excerpt weighted towards active compounds, which were near 1.2% of everything screened. % is scaled to controls: 0 for no effect and ±100 for the full control effect.

SMILES	Luc counter	KCNH2 WT inh	KCNH2 3.1 block
CCOC(=O)C1(Cc2cccc(F)c2)CCN(Cc2cn(CC)nc2C)CC1	nt	2	-1
CSc1ccccc1C(=O)N1CCC(CCC(=O)NC2CC2)CC1	nt	2	7
Cc1ccc(NC(=O)N2CCN(C(=O)c3ccco3)CC2)cc1Cl	nt	-2	-3
COC(=O)N1CCC2(CC1)CCN(c1ncccn1)CC2	0%	nt	nt
Cc1cc(CNC(=O)C2CCC(=O)N(CCc3cccc(F)c3)C2)nn1C (configuration not stated)	nt	-5	3
COC(=O)c1cccc2c1-c1ccccc1/C2=N/O	-1%	-6	13
CC(C)C[C@H]1CNC(=S)N1CC1CCN(CCCC2CCCCC2)CC1	nt	5	-72*
CCNc1ncc2nc(CCc3ccccc3)c(=O)n(CCOC)c2n1	2%	nt	nt
COc1ccccc1P(=O)(Cc1ccccc1[N+](=O)[O-])c1ccccc1 (configuration not stated)	nt	0	1
O=C(O)C1Oc2cc3ccccc3cc2O1	nt	2	25
O=C(Cn1cnc2ccccc2c1=O)Nc1nc2ccccc2s1	-2%	-3	-97*
CCNS(=O)(=O)c1ccc(Br)c(OC)c1	-1%	-29	-93*
COc1ccc(C(=O)Nc2c(N)nc[nH]c2=O)cc1	nt	-5	-1
Cc1cnc(NC(=O)CC(C)c2ccccc2)s1 (configuration not stated)	nt	0	-1
CCC1C(=O)CC(c2ccc([N+](=O)[O-])cc2)NC1c1ccc([N+](=O)[O-])cc1 (configuration not stated)	-3%	-14	-79*
COc1cc(/C=N/NC(=O)CN2CCCCC2)ccc1OCc1ccc(Br)cc1	-3%	27	-90*
CCc1cc2c(=O)n(Cc3ccco3)c(SCC(=O)N(C)C3CCS(=O)(=O)C3)nc2s1 (configuration not stated)	-1%	-90*	-111*
CC(=O)c1ccc(Nc2c3c(nc4ccccc24)CCCC3)cc1	nt	-77*	-10
CCOc1ccccc1CN1CCNC(=O)C1CC(=O)NCc1nccn1CC (configuration not stated)	nt	1	4
CCCCn1c(/C=N/Nc2nc3ccccc3[nH]2)nc2ccccc21	3%	-73*	-44
NC(=S)SCCC(=O)O	-2%[7.66 µM]	nt	nt
N#C/C(=C\c1cn(CCOc2ccccc2F)c2ccccc12)C(=O)NCc1cccs1	0%	3	-4
CC(=O)NC(C)CCc1ccccc1 (configuration not stated)	nt	-13	-3
CC(=O)C1=C(O)C(=O)N(c2cc(C(C)(C)C)on2)C1c1ccc(C(C)C)cc1 (configuration not stated)	-3%	-4	-13
Nc1cc(=O)[nH]c(SCc2cccc3ccccc23)n1	nt	-8	4
SMILES	Luc counter	KCNH2 WT inh	KCNH2 3.1 block
Cc1nc2ccccc2c2nc3ccccc3n12	2%	2	-12
Cc1ccc(C(=O)COC(=O)[C@@H](NC(=O)c2ccco2)C(C)C)s1	nt	5	3
N#Cc1cc([N+](=O)[O-])ccc1N1CCN(c2ccccc2O)CC1	-3%	0	2
CC(C)[C@@H](CC(=O)N[C@@H]1CCCC[C@H]1C(=O)N[C@H](CC(=O)N[C@@H](CCC(=O)O)CC(=O)O)Cc1ccccc1)NC(=O)C[C@H](Cc1c[nH]c2ccccc12)NC(=O)[C@@H]1CCCC[C@H]1N	2%	nt	nt
CC(CCc1ccccc1)NC(=O)CCC1CCCC1 (configuration not stated)	nt	11	6
O=C(CCNC(=O)C1CCN(S(=O)(=O)c2ccccc2)CC1)NCc1ccc(Cl)c(Cl)c1	nt	-1	-21
CN(C)c1cccc(C(=O)N(C)C2CCCN(Cc3ccccc3F)C2)c1 (configuration not stated)	nt	-71*	7
O=c1oc2cc(N=Cc3ccc4c(c3)OCO4)ccc2c2ccccc12	-4%[7.66 µM]	nt	nt
CCn1c(-c2cc(-c3cccc(OC)c3)nc3ccccc23)n[nH]c1=S	-4%	2	-78*
Cc1nnc2n(-c3ccc(Cl)cc3)c(=O)c3c4c(sc3n12)CN(C)CC4	1%	nt	nt
CC(c1ccccc1)n1ccnc1CO (configuration not stated)	nt	-8	17

High-throughput results (PubChem)
